Data from article PMC11006913.
Where a chain is given by its changes, count along the chain named.

Experiments:
Assay in all cases: PBM; 200 nM protein, PBS
Conditions in all cases: dsDNA, one strand shown
[1] = biological target: T1, SIX6 (Homo sapiens, UniProt O95475 114-200, L167I)
T1 sequence: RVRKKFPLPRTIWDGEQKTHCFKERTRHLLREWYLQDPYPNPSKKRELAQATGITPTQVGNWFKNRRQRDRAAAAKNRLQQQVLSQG

[2] = biological target: T2, SIX6 (Homo sapiens, UniProt O95475 114-200, L143V)
T2 sequence: T1 sequence with L30V, I54L

[3] = biological target: T3, SIX6 (Homo sapiens, UniProt O95475 114-200, H141N)
T3 sequence: T1 sequence with H28N, I54L

[4] = biological target: T4, SIX6 (Homo sapiens, UniProt O95475 114-200, T165P)
T4 sequence: T1 sequence with T52P, I54L

[5] = biological target: T5, SIX6 (Homo sapiens, UniProt O95475 114-200, L167M)
T5 sequence: T1 sequence with I54M

[6] = biological target: T6, SIX6 (Homo sapiens, UniProt O95475 114-200, L143M)
T6 sequence: T1 sequence with L30M, I54L

[7] = biological target: T7, SIX6 (Homo sapiens, UniProt O95475 114-200, L143I)
T7 sequence: T1 sequence with L30I, I54L

[8] = biological target: T8, SIX6 (Homo sapiens, UniProt O95475 114-200, T165G)
T8 sequence: T1 sequence with T52G, I54L

[9] = biological target: T9, SIX6 (Homo sapiens, UniProt O95475 114-200, T139Q)
T9 sequence: T1 sequence with T26Q, I54L

[10] = biological target: T10, SIX6 (Homo sapiens, UniProt O95475 114-200, T165A)
T10 sequence: T1 sequence with T52A, I54L

[11] = biological target: T11, SIX6 (Homo sapiens, UniProt O95475 114-200, L167V)
T11 sequence: T1 sequence with I54V

[12] = biological target: T12, SIX6 (Homo sapiens, UniProt O95475 114-200)
T12 sequence: T1 sequence with I54L

[13] = biological target: T13, SIX6 (Homo sapiens, UniProt O95475 114-200, T165I)
T13 sequence: T1 sequence with T52I, I54L

Sequence	binding signal [1]	binding signal [2]	binding signal [3]	binding signal [4]	binding signal [5]	binding signal [6]	binding signal [7]	binding signal [8]	binding signal [9]	binding signal [10]	binding signal [11]	binding signal [12]	binding signal [13]
CCATATAC	10.3 upbm affinity estimate (log intensity, higher = more binding, comparable within an allelic series)	10.1 upbm affinity estimate (log intensity, higher = more binding, comparable within an allelic series)	10.3 upbm affinity estimate (log intensity, higher = more binding, comparable within an allelic series)	9.82 upbm affinity estimate (log intensity, higher = more binding, comparable within an allelic series)	10.3 upbm affinity estimate (log intensity, higher = more binding, comparable within an allelic series)	10.4 upbm affinity estimate (log intensity, higher = more binding, comparable within an allelic series)	10.1 upbm affinity estimate (log intensity, higher = more binding, comparable within an allelic series)	10.4 upbm affinity estimate (log intensity, higher = more binding, comparable within an allelic series)	10.5 upbm affinity estimate (log intensity, higher = more binding, comparable within an allelic series)	10.3 upbm affinity estimate (log intensity, higher = more binding, comparable within an allelic series)	10.2 upbm affinity estimate (log intensity, higher = more binding, comparable within an allelic series)	10.4 upbm affinity estimate (log intensity, higher = more binding, comparable within an allelic series)	10.3 upbm affinity estimate (log intensity, higher = more binding, comparable within an allelic series)
ATGATATC	11.4 upbm affinity estimate (log intensity, higher = more binding, comparable within an allelic series)	10.5 upbm affinity estimate (log intensity, higher = more binding, comparable within an allelic series)	11.5 upbm affinity estimate (log intensity, higher = more binding, comparable within an allelic series)	9.88 upbm affinity estimate (log intensity, higher = more binding, comparable within an allelic series)	10.9 upbm affinity estimate (log intensity, higher = more binding, comparable within an allelic series)	11.2 upbm affinity estimate (log intensity, higher = more binding, comparable within an allelic series)	10.6 upbm affinity estimate (log intensity, higher = more binding, comparable within an allelic series)	11.6 upbm affinity estimate (log intensity, higher = more binding, comparable within an allelic series)	11.5 upbm affinity estimate (log intensity, higher = more binding, comparable within an allelic series)	11.4 upbm affinity estimate (log intensity, higher = more binding, comparable within an allelic series)	11.4 upbm affinity estimate (log intensity, higher = more binding, comparable within an allelic series)	11.3 upbm affinity estimate (log intensity, higher = more binding, comparable within an allelic series)	11.2 upbm affinity estimate (log intensity, higher = more binding, comparable within an allelic series)
CAGCGTGC	9.15 upbm affinity estimate (log intensity, higher = more binding, comparable within an allelic series)	9.01 upbm affinity estimate (log intensity, higher = more binding, comparable within an allelic series)	9.08 upbm affinity estimate (log intensity, higher = more binding, comparable within an allelic series)	9.06 upbm affinity estimate (log intensity, higher = more binding, comparable within an allelic series)	9.05 upbm affinity estimate (log intensity, higher = more binding, comparable within an allelic series)	9.23 upbm affinity estimate (log intensity, higher = more binding, comparable within an allelic series)	9.08 upbm affinity estimate (log intensity, higher = more binding, comparable within an allelic series)	9.19 upbm affinity estimate (log intensity, higher = more binding, comparable within an allelic series)	9.15 upbm affinity estimate (log intensity, higher = more binding, comparable within an allelic series)	9.11 upbm affinity estimate (log intensity, higher = more binding, comparable within an allelic series)	9.05 upbm affinity estimate (log intensity, higher = more binding, comparable within an allelic series)	9.14 upbm affinity estimate (log intensity, higher = more binding, comparable within an allelic series)	9.05 upbm affinity estimate (log intensity, higher = more binding, comparable within an allelic series)
GGCCGCCA	8.71 upbm affinity estimate (log intensity, higher = more binding, comparable within an allelic series)	8.68 upbm affinity estimate (log intensity, higher = more binding, comparable within an allelic series)	8.73 upbm affinity estimate (log intensity, higher = more binding, comparable within an allelic series)	8.9 upbm affinity estimate (log intensity, higher = more binding, comparable within an allelic series)	8.74 upbm affinity estimate (log intensity, higher = more binding, comparable within an allelic series)	8.71 upbm affinity estimate (log intensity, higher = more binding, comparable within an allelic series)	8.7 upbm affinity estimate (log intensity, higher = more binding, comparable within an allelic series)	8.66 upbm affinity estimate (log intensity, higher = more binding, comparable within an allelic series)	8.63 upbm affinity estimate (log intensity, higher = more binding, comparable within an allelic series)	8.66 upbm affinity estimate (log intensity, higher = more binding, comparable within an allelic series)	8.8 upbm affinity estimate (log intensity, higher = more binding, comparable within an allelic series)	8.68 upbm affinity estimate (log intensity, higher = more binding, comparable within an allelic series)	8.7 upbm affinity estimate (log intensity, higher = more binding, comparable within an allelic series)
GCAGCCGC	8.93 upbm affinity estimate (log intensity, higher = more binding, comparable within an allelic series)	8.9 upbm affinity estimate (log intensity, higher = more binding, comparable within an allelic series)	8.98 upbm affinity estimate (log intensity, higher = more binding, comparable within an allelic series)	8.93 upbm affinity estimate (log intensity, higher = more binding, comparable within an allelic series)	9.02 upbm affinity estimate (log intensity, higher = more binding, comparable within an allelic series)	8.94 upbm affinity estimate (log intensity, higher = more binding, comparable within an allelic series)	8.95 upbm affinity estimate (log intensity, higher = more binding, comparable within an allelic series)	8.95 upbm affinity estimate (log intensity, higher = more binding, comparable within an allelic series)	9.01 upbm affinity estimate (log intensity, higher = more binding, comparable within an allelic series)	9.01 upbm affinity estimate (log intensity, higher = more binding, comparable within an allelic series)	8.97 upbm affinity estimate (log intensity, higher = more binding, comparable within an allelic series)	8.98 upbm affinity estimate (log intensity, higher = more binding, comparable within an allelic series)	9.03 upbm affinity estimate (log intensity, higher = more binding, comparable within an allelic series)
